# Only some compounds are listed: those with a hit (about 9.9% of all), similar ones and a draw of the others.
# SW480 rereplic = A quantitative high throughput screen for small molecules that induce DNA re-replication in SW480 colon adenocarcinoma cells | AID 624297, 2012 | 340,000 compounds, 1.8% hits | SW480 DNA re-replication, Hoechst DNA content imaging, 48 h | Potency, µM (top dose mostly 46.1 µM), without a hit: top-dose re-replication activation, usual class: activators; further: potency means the concentration at half of the fitted maximal effect; % of control where 0% means no effect; nearly all actives have a fitted effect of over 55% in size
#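 Readout is total intensity of Hoechst-stained nuclei, excited at 405 nm and collected at 500-530 nm. Compound treatment lasted 48 hr at 37 C in 5% CO2 before staining.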
# MCF10A rerep = A quantitative high throughput screen for small molecules that induce DNA re-replication in MCF 10a normal breast cells | 350,000 compounds, 2.9% hits | MCF 10A DNA re-replication, Hoechst nuclear intensity, 48 h | Potency, µM (top dose mostly 46.1 µM), for inactives: at the highest dose activity, positive = re-replication, most hits filed as activators | AID 624296, 2012; further: potency means the concentration at half of the fitted maximal effect; % of control where 0% means no effect; nearly all actives have a fitted effect of over 50% in size
# KB-3-1 cytotox = qHTS assay for MDR1-selective chemotherapeutics: Primary screen using the parental adenocarcinoma cell KB-3-1 | KB-3-1 viability, CellTiter-Glo ATP luminescence, 72 h | Potency, µM (doses to about 46.1 µM), usual class: cytotoxic | 400,000 compounds, 1.4% hits; further: potency means the concentration at half of the fitted maximal effect; on the % scale 0 is the no-effect control and ±100 the full control effect; nearly all actives have a fitted effect of over 60% in size
#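 Luminescent ATP read-out (CellTiter-Glo) measures survival of drug-naive KB-3-1 cells after 72 h compound exposure at 37 °C. Titration series was screened from lowest to highest concentration, with DMSO vehicle plates as background controls.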
# KB-V1 cytotox = qHTS assay for MDR1-selective chemotherapeutics: Primary screen using the drug-selected MDR subline cells KB-V1; KB-V1 MDR cells viability, CellTiter-Glo, 72 h; Potency, µM (top dose mostly 46.1 µM), actives largely listed as cytotoxic; 400,000 compounds, 3.4% hits; further: potency means the concentration at half of the fitted maximal effect; on the % scale 0 is the no-effect control and ±100 the full control effect; nearly all actives have a fitted effect of over 60% in size
#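 Cytotoxicity toward P-gp-expressing KB-V1 cells was determined as loss of CellTiter-Glo luminescence after 72 h at 37 degrees C. Compounds were tested in quantitative HTS format across a concentration range, with curves fitted to normalized data.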
# IL-1B inflam inh = qHTS for Inhibitors of Inflammasome Signaling: IL-1-beta AlphaLISA Primary Screen. THP-1 LPS/ATP IL-1B secretion, AlphaLISA, 16 h; active compounds read low. activity change, % at 57.5 µM. 360,000 compounds, 4.7% hits. AID 743279, 2014; in the data active means activity change below about -50%; inconclusive means mostly about -30% to -49%; further: on the % scale 0 is the no-effect control and ±100 the full control effect
#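 Secreted IL-1B measured by AlphaLISA bead assay after 16 h compound exposure of THP-1 cells; compounds (final up to 57.5 uM) added 1 h before LPS (250 ng/mL) and ATP (1.25 mM) stimulation; lower signal means less secretion.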
# An asterisk follows results filed as active; i = inactive; ? = inconclusive; / = not tested or not shown; ! = not active in a repeat; [ ] = dose if it differs, or a comment. Unless noted, the call rests on the fitted dose curve; in most records, active means well fitted curve in the direction sought with a large enough effect; inconclusive means small, poorly fitted or top-dose-only effect, or another doubt; inactive means no such curve, though single readings can be large; an effect the other way counts as inactive or inconclusive.
SMILES,SW480 rereplic,MCF10A rerep,KB-3-1 cytotox,KB-V1 cytotox,IL-1B inflam inh
Nc1c(C(=O)NC2CCCC2)c2nc3ccccc3nc2n1CC1CCCO1 (stereo not given),15µM*,7.3µM*,i,i,?
O=C(CN1CCCC1)c1ccccc1,/,/,i,i,/
CC(=O)OC1CC[C@@]2(C)C(=CC(=O)C3C4CCC(OC(C)=O)[C@@]4(C)CCC32)C1 (stereo not given in full),-23%,1%,i,i,6
CCn1c(C)cc(/C=C2\C(=O)NC(=O)N(c3ccccc3C)C2=O)c1C,-3%,-4%,?,i,8
CCOC(=O)N1CCN(C(=O)C(CC(C)C)NS(=O)(=O)c2ccc3c(c2)oc(=O)n3C)CC1 (stereo not given),-5%,?,i,i,-9
COc1ccc(CCNC(C)CCc2ccc(OC)cc2)cc1 (stereo not given),?,-13%,i,?,-64*
CN(C)C(=O)Oc1ccc[n+](C)c1,-6%,0%,i,i,11
C[C@@H]1O[C@@H](O[C@@H]2C=C3CC[C@@H]4[C@@H](CC[C@]5(C)[C@H](c6ccc(=O)oc6)CC[C@@]45O)[C@@]3(C)CC2)[C@H](O)[C@H](O)[C@H]1O,/,/,0.012µM*,0.92µM*,/
CNC(C)C#Cc1ccc2oc3cc(C)c(C)cc3c(=O)c2c1 (stereo not given),?,?,?,i,-64*
CCCNC(=O)N1[C@H]2CC[C@@H]1C(C(=O)OC)=C(c1cc3ccccc3s1)C2,9%,-9%,?,i,5
CC1CC2CC(=O)CCC2(C)C2CCC3(C)C(O)CCC3C12 (stereo not given),/,/,?,5.8µM*,16
CCN(CC)c1ccc(N=Cc2c(O)n(Cc3ccco3)c(=O)[nH]c2=O)cc1,70%,26µM*,i,i,/
C=C1C(C)C2C(Cc3ccccc3)NC(=O)C23C(OC(C)=O)C=CC(C)(O)CC(C)CC=CC3C1O (stereo not given),3.7µM*,?,?,?,53
COC1C(O)C(C)OC(OC2C(Oc3cccc4c(O)c5c(=O)oc6ccc(C)c7c(=O)oc(c34)c5c67)OC(C)C(O)C2O)C1O (stereo not given),21µM*,8.2µM*,15µM*,i,-100*
O=C1NC(=O)C(=Cc2cccc(OCCOc3ccccc3)c2)C(=O)N1,7%,0%,i,i,-5
CCN(CC)C(=O)Cn1cc(/C=C2\C(=O)NC(=O)N(c3ccccc3F)C2=O)c2ccccc21,1%,?,i,?,-94*
COc1ccc2c(c1)C(NC(C)=O)CCc1cc(OC)c(OC)c(OC)c1-2 (stereo not given),0.058µM*,?,0.15µM*,0.37µM*,30
CC(C)N1C(=S)SC(C)(C)C1n1oc(=O)n(-c2cccc(Cl)c2)c1=O (stereo not given),-2%,0%,i,i,32
CC(C)C1C(c2ccccc2)N(C)C(c2ccccc2)CC1(O)c1ccccc1 (stereo not given),?,5.2µM*,i,?,-8
CCOC(=O)C1(CCOc2ccccc2)CCN(Cc2ccccc2OC)CC1,13%,11%,i,i,?
N=Cc1c(O)n(-c2ccc(C34CC5CC(CC(C5)C3)C4)cc2)c(=O)[nH]c1=O,3.3µM*,5%,i,i,5
Clc1ccc(C(c2ccc(Cl)cc2)n2cc[n+](CC(OCc3ccc(Cl)cc3Cl)c3ccc(Cl)cc3Cl)c2)cc1 (stereo not given),-27%,5.2µM*,?,?,-108*
CCN1CCN(c2nc3c(c(=O)[nH]2)CCCC3)CC1,-15%,12%,i,i,0
C[C@]12C=CC(=O)C=C1CC[C@@H]1C2=CC[C@]2(C)[C@@H](C(=O)CN3CCN(c4cc(N5CCCC5)nc(N5CCCC5)n4)CC3)CC[C@@H]12,12%,?,i,i,?
CN1CCN(c2nc(N)c(Br)c(Cl)n2)CC1,-13%,1%,i,i,?
SMILES,SW480 rereplic,MCF10A rerep,KB-3-1 cytotox,KB-V1 cytotox,IL-1B inflam inh
O=C(NCCc1ccccc1)[C@@H]1CC=C[C@@H]2CCN(Cc3ccc(Cl)c(Cl)c3)C(=O)[C@@H]21,?,?,?,16µM*!,0
COCCCNC(=O)c1c(NC(=O)c2ccco2)n(Cc2ccccc2)c2nc3ccccc3nc12,?,?,i,i,-3
Cc1cc(C=C2C(=O)N(C)C(=O)N(C)C2=O)c(C)n1-c1ccccc1,3%,5%,i,i,2
COc1ccc(S(=O)(=O)Nc2ccc3c(c2)CC(=O)N([C@@H](C)CO)C[C@H](C)[C@@H](CN(C)S(=O)(=O)c2ccc(F)cc2)O3)cc1,?,-2%,i,i,-12
c1ccc(C(OCCN2CCN(c3ncccn3)CC2)c2ccccc2)cc1,1%,?,i,i,-76*
CC(C)(C)c1ccc(/C=C2\Oc3cc(OC(=O)N4CCOCC4)ccc3C2=O)cc1,?,15µM*,i,i,-77*
C[C@@H]1O[C@@H](O[C@H]2C[C@@H](O)[C@]3(CO)[C@@H]4C(CC[C@]3(O)C2)[C@@]2(O)CC[C@H](C3COC(=O)C3)[C@@]2(C)C[C@H]4O)[C@H](O)[C@H](O)[C@H]1O (stereo not given in full),?,-44%,1.2µM*,1.8µM*,-65*
CC(C)(C)OC(=O)c1ncn2c1[C@@H]1CCCN1C(=O)c1c(Br)cccc1-2,1%,14%,/,/,/
CC12CCC3C4CCC(=O)C(O)=C4CCC3C1CCC2OC(=O)CCC1CCCC1 (stereo not given),-4%,2%,/,/,/
FC(F)OC(F)(F)C(F)Cl (stereo not given),-6%,4%,/,/,/
CCOc1cc2c(cc1OCC)-n1cccc1C(c1ccccc1OC)NC2 (stereo not given),?,5%,i,?,-85*
C=C1C(=O)O[C@@H]2C[C@@H](C)[C@@H]3C4OC4C(=O)[C@@]3(C)[C@@H](O)[C@H]12 (stereo not given in full),?,?,i,i,-113*
Cc1cc(NC(=O)COC(=O)c2c(C)nn(Cc3ccccc3)c2C)no1,3%[9.22 µM],0%,?,?,-1

# Bioassay records deposited in PubChem BioAssay by National Center for Advancing Translational Sciences (NCATS).
